Values joined by “and” are separate entries in the source; they are usually repeats but may differ in a detail not shown here. Identical values can stand only once. Screen size: about 5,500 compounds; about 2,000 (36%) were called active. Another 18% or so got no clear call; they are omitted. Some of the results follow. A number with no mark means an inactive call. Rule as the data show it: active = normalized growth mostly below about 0.91 (no sharp cut-off); inconclusive = no clear call, values can overlap the other calls; inactive = mostly above about 0.92.
Test: chemical genetic growth profiling, strain panel (AID 1159580);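 also: tested at 20 µM; growth read once vehicle control cultures reached saturation at 30 °C; 1 = growth at the plate median or of vehicle wells; lower values mean less growth of the strain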
Conditions: growth OD

COc1cccc(-c2cc(=O)c3cc(OC)ccc3o2)c1
normalized growth (S. cerevisiae deletion strains, locus YAL013W, strain DEP1, active compounds read low): 0.993
normalized growth (S. cerevisiae deletion strains, locus YBR021W, strain FUR4, active compounds read low): 0.816 (active)
normalized growth (S. cerevisiae deletion strains, locus YBR229C, strain ROT2, active compounds read low): 0.992
normalized growth (S. cerevisiae deletion strains, locus YCL029C, strain bik1, active compounds read low): 1.1 [resistant] (active)
normalized growth (S. cerevisiae deletion strains, locus YDL035C, strain GPR1, active compounds read low): 0.98
normalized growth (S. cerevisiae deletion strains, locus YDL074C, strain BRE1, active compounds read low): 0.914
normalized growth (S. cerevisiae deletion strains, locus YDL101C, strain DUN1, active compounds read low): 0.983
normalized growth (S. cerevisiae deletion strains, locus YDL134C, strain PPH21, active compounds read low): 0.95
normalized growth (S. cerevisiae deletion strains, locus YDL185W, strain tfp1, active compounds read low): 1.09
normalized growth (S. cerevisiae deletion strains, locus YDL192W, strain arf1, active compounds read low): 1.04
normalized growth (S. cerevisiae deletion strains, locus YDR101C, strain arx1, active compounds read low): 1.13 [resistant] (active)
normalized growth (S. cerevisiae deletion strains, locus YDR150W, strain NUM1, active compounds read low): 1
normalized growth (S. cerevisiae deletion strains, locus YDR162C, strain NBP2, active compounds read low): 0.968
normalized growth (S. cerevisiae deletion strains, locus YDR318W, strain mcm21, active compounds read low): 1.05
normalized growth (S. cerevisiae deletion strains, locus YDR388W, active compounds read low): 1.03
normalized growth (S. cerevisiae deletion strains, locus YDR502C, strain sam2, active compounds read low): 1.14 [resistant] (active)
normalized growth (S. cerevisiae deletion strains, locus YEL061C, strain CIN8, active compounds read low): 0.979
normalized growth (S. cerevisiae deletion strains, locus YER155C, strain BEM2, active compounds read low): 1.07
normalized growth (S. cerevisiae deletion strains, locus YER167W, strain BCK2, active compounds read low): 0.993
normalized growth (S. cerevisiae deletion strains, locus YGL078C, strain dbp3, active compounds read low): 1.07
normalized growth (S. cerevisiae deletion strains, locus YGL086W, strain mad1, active compounds read low): 1
normalized growth (S. cerevisiae deletion strains, locus YGL248W, strain PDE1, active compounds read low): 0.944
normalized growth (S. cerevisiae deletion strains, locus YGR135W, strain pre9, active compounds read low): 1.07
normalized growth (S. cerevisiae deletion strains, locus YGR229C, strain SMI1, active compounds read low): 0.858
normalized growth (S. cerevisiae deletion strains, locus YGR252W, strain gcn5, active compounds read low): 0.981
normalized growth (S. cerevisiae deletion strains, locus YHR030C, strain SLT2, active compounds read low): 0.958 and 0.966
normalized growth (S. cerevisiae deletion strains, locus YHR079C, strain IRE1 (second series), active compounds read low): 0.987
normalized growth (S. cerevisiae deletion strains, locus YHR079C, strain IRE1, active compounds read low): 0.967
normalized growth (S. cerevisiae deletion strains, locus YHR094C, strain hxt1, active compounds read low): 1.18 [resistant] (active)
normalized growth (S. cerevisiae deletion strains, locus YHR129C, strain ARP1, active compounds read low): 0.98
normalized growth (S. cerevisiae deletion strains, locus YHR200W, strain rpn10, active compounds read low): 1.14 [resistant] (active)
normalized growth (S. cerevisiae deletion strains, locus YIL066C, strain RNR3, active compounds read low): 0.94
normalized growth (S. cerevisiae deletion strains, locus YIL073C, strain SPO22, active compounds read low): 0.945
normalized growth (S. cerevisiae deletion strains, locus YIL125W, strain kgd1, active compounds read low): 1.05
normalized growth (S. cerevisiae deletion strains, locus YIR030C, strain dcg1, active compounds read low): 1.12 [resistant] (active)
normalized growth (S. cerevisiae deletion strains, locus YJL095W, strain BCK1, active compounds read low): 0.857 and 0.963
normalized growth (S. cerevisiae deletion strains, locus YJL134W, strain LCB3, active compounds read low): 1.01
normalized growth (S. cerevisiae deletion strains, locus YJL168C, strain set2, active compounds read low): 1.1 [resistant] (active)
normalized growth (S. cerevisiae deletion strains, locus YJL187C, strain SWE1 (second series), active compounds read low): 0.954
normalized growth (S. cerevisiae deletion strains, locus YJR043C, strain POL32, active compounds read low): 0.93
normalized growth (S. cerevisiae deletion strains, locus YJR066W, strain TOR1, active compounds read low): 0.916
normalized growth (S. cerevisiae deletion strains, locus YJR075W, strain HOC1, active compounds read low): 0.959
normalized growth (S. cerevisiae deletion strains, locus YKL009W, strain mrt4, active compounds read low): 0.713 (active)
normalized growth (S. cerevisiae deletion strains, locus YKL068W, active compounds read low): 1.02
normalized growth (S. cerevisiae deletion strains, locus YKL085W, strain MDH1 (second series), active compounds read low): 1.03
normalized growth (S. cerevisiae deletion strains, locus YKL085W, strain MDH1, active compounds read low): 1.03
normalized growth (S. cerevisiae deletion strains, locus YKL190W, strain CNB1, active compounds read low): 1.01
normalized growth (S. cerevisiae deletion strains, locus YKR001C, strain vps1, active compounds read low): 0.998
normalized growth (S. cerevisiae deletion strains, locus YLR039C, strain RIC1, active compounds read low): 0.995
normalized growth (S. cerevisiae deletion strains, locus YLR058C, strain SHM2, active compounds read low): 0.968
normalized growth (S. cerevisiae deletion strains, locus YLR102C, strain apc9, active compounds read low): 1.03
normalized growth (S. cerevisiae deletion strains, locus YLR113W, strain HOG1, active compounds read low): 0.983
normalized growth (S. cerevisiae deletion strains, locus YLR262C, strain YPT6, active compounds read low): 1.06
normalized growth (S. cerevisiae deletion strains, locus YLR268W, strain sec22, active compounds read low): 1.07
normalized growth (S. cerevisiae deletion strains, locus YLR330W, strain CHS5, active compounds read low): 0.952
normalized growth (S. cerevisiae deletion strains, locus YLR342W, strain FKS1 (second series), active compounds read low): 0.891
normalized growth (S. cerevisiae deletion strains, locus YLR371W, strain rom2, active compounds read low): 1.11 [resistant] (active)
normalized growth (S. cerevisiae deletion strains, locus YLR418C, strain cdc73, active compounds read low): 0.895
normalized growth (S. cerevisiae deletion strains, locus YML016C, strain PPZ1, active compounds read low): 0.987
normalized growth (S. cerevisiae deletion strains, locus YML032C, strain rad52, active compounds read low): 0.934
normalized growth (S. cerevisiae deletion strains, locus YML124C, strain tub3, active compounds read low): 1.04
normalized growth (S. cerevisiae deletion strains, locus YMR078C, strain ctf18, active compounds read low): 1.06
normalized growth (S. cerevisiae deletion strains, locus YMR223W, strain ubp8, active compounds read low): 1.09
normalized growth (S. cerevisiae deletion strains, locus YMR263W, strain SAP30, active compounds read low): 0.935
normalized growth (S. cerevisiae deletion strains, locus YMR307W, strain GAS1, active compounds read low): 0.969
normalized growth (S. cerevisiae deletion strains, locus YNL067W, strain RPL9B, active compounds read low): 0.946
normalized growth (S. cerevisiae deletion strains, locus YNL128W, strain TEP1, active compounds read low): 0.99
normalized growth (S. cerevisiae deletion strains, locus YNL183C, strain NPR1, active compounds read low): 0.96
normalized growth (S. cerevisiae deletion strains, locus YNL233W, strain BNI4, active compounds read low): 0.889
normalized growth (S. cerevisiae deletion strains, locus YNL250W, strain rad50, active compounds read low): 1.05
normalized growth (S. cerevisiae deletion strains, locus YNL271C, strain bni1, active compounds read low): 1.17 [resistant] (active)
normalized growth (S. cerevisiae deletion strains, locus YNL298W, strain CLA4, active compounds read low): 0.992
normalized growth (S. cerevisiae deletion strains, locus YNL307C, strain MCK1, active compounds read low): 1.14 [resistant] (active)
normalized growth (S. cerevisiae deletion strains, locus YNL322C, strain KRE1, active compounds read low): 0.999
normalized growth (S. cerevisiae deletion strains, locus YNR052C, strain pop2, active compounds read low): 1.03
normalized growth (S. cerevisiae deletion strains, locus YOL006C, strain TOP1, active compounds read low): 0.723
normalized growth (S. cerevisiae deletion strains, locus YOL012C, strain htz1): 0.822
normalized growth (S. cerevisiae deletion strains, locus YOL147C, strain pex11, active compounds read low): 0.969
normalized growth (S. cerevisiae deletion strains, locus YOR061W, strain CKA2, active compounds read low): 1
normalized growth (S. cerevisiae deletion strains, locus YOR069W, strain VPS5, active compounds read low): 1
normalized growth (S. cerevisiae deletion strains, locus YOR136W, strain idh2, active compounds read low): 1.18 [resistant] (active)
normalized growth (S. cerevisiae deletion strains, locus YOR184W, strain ser1, active compounds read low): 1.14 [resistant] (active)
normalized growth (S. cerevisiae deletion strains, locus YOR231W, strain MKK1, active compounds read low): 0.977
normalized growth (S. cerevisiae deletion strains, locus YOR316C, strain cot1, active compounds read low): 1.12 [resistant] (active)
normalized growth (S. cerevisiae deletion strains, locus YPL256C, strain CLN2, active compounds read low): 0.982
normalized growth (S. cerevisiae deletion strains, locus YPR119W, strain clb2, active compounds read low): 1.11 [resistant] (active)
normalized growth (S. cerevisiae deletion strains, locus YPR141C, strain kar3, active compounds read low): 1.07
normalized growth (S. cerevisiae deletion strains, locus YPR163C, strain tif3, active compounds read low): 1.07
normalized growth (S. cerevisiae deletion strains, locus YPR167C, strain met16, active compounds read low): 1.08 [resistant] (active)
normalized growth (S. cerevisiae deletion strains, strain wtn01, active compounds read low): 1.09
normalized growth (S. cerevisiae strains, strain wild type, active compounds read low): 0.972
